The results in this text go back to the supplement of paper PMC10849652.

Targets with a hit are over-represented here; the source holds about 7,900 in all. About 0.6% of all pairs of compound and target were hits. Values without a mark were called inactive.

UniProt P22059, sequence (P22059 whole entry, looked up): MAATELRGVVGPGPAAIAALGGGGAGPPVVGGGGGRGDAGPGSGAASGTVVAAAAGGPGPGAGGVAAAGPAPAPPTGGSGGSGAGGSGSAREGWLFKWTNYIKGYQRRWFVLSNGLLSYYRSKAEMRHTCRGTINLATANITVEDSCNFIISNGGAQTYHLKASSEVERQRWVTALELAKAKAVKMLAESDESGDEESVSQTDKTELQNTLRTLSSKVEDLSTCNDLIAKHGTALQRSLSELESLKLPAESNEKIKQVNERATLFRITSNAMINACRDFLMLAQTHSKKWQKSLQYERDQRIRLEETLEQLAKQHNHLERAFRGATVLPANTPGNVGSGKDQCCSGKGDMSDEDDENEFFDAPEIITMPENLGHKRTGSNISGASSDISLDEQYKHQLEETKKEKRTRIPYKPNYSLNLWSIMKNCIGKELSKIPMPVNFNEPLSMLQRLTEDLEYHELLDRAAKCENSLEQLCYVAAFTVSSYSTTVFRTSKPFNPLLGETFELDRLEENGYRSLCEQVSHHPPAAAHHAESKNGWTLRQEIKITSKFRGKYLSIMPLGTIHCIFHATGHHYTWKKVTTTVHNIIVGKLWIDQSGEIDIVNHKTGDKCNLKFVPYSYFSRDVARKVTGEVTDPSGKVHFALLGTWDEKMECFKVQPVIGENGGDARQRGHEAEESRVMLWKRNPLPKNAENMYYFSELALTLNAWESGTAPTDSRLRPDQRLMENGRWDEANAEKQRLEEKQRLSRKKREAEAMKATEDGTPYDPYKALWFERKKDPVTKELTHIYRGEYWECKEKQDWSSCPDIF
MTHFD1, A0A384N5Y3, sequence (A0A384N5Y3 whole entry, looked up): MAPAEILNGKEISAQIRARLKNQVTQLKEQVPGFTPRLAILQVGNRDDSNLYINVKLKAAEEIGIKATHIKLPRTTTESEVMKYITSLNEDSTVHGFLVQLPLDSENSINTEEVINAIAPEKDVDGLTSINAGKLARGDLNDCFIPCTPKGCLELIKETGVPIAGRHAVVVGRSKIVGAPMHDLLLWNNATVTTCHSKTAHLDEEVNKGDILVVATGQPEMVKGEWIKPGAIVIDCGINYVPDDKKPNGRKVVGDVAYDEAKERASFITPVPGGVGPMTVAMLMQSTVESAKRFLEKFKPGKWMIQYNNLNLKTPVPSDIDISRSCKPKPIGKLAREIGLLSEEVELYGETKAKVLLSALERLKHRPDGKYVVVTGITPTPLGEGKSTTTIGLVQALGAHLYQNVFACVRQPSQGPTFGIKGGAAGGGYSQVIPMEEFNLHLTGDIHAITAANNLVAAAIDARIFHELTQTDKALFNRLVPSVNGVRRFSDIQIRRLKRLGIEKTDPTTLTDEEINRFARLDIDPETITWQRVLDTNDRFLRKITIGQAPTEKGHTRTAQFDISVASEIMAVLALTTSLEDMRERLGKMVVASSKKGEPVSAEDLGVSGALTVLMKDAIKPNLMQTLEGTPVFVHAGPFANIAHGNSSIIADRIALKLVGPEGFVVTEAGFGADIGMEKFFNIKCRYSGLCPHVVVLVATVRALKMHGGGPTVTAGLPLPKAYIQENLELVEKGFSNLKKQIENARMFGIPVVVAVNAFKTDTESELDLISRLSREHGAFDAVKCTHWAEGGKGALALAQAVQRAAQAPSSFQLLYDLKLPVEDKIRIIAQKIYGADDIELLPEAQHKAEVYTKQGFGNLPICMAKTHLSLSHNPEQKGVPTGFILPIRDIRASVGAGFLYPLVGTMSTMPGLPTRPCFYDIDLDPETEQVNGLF
UniProt Q6VY07, sequence (Q6VY07 whole entry, looked up): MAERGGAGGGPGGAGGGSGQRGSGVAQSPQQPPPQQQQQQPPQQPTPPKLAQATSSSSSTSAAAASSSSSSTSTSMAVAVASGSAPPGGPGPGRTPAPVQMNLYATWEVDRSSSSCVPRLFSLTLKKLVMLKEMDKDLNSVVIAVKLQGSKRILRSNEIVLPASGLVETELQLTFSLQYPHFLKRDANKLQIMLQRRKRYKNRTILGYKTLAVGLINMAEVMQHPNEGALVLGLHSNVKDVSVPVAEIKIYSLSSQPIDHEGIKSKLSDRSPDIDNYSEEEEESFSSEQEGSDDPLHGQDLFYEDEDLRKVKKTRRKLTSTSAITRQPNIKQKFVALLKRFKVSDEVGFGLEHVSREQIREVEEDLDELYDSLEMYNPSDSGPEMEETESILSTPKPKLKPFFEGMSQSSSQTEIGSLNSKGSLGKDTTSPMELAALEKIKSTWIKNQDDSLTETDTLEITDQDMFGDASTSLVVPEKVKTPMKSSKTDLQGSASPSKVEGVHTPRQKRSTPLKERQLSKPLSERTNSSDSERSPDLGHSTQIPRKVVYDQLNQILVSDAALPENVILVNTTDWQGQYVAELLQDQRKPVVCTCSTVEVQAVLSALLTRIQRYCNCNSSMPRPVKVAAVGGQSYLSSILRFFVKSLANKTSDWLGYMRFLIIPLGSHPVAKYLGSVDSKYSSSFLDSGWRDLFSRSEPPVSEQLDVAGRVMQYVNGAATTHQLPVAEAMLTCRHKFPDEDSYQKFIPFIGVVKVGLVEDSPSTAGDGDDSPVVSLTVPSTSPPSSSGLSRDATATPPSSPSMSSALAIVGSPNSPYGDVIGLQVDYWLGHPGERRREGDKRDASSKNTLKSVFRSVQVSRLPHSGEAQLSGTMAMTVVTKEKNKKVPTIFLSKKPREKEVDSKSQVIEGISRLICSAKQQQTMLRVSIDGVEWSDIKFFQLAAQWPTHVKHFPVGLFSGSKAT
UniProt Q9UI09, sequence (Q9UI09 whole entry, looked up): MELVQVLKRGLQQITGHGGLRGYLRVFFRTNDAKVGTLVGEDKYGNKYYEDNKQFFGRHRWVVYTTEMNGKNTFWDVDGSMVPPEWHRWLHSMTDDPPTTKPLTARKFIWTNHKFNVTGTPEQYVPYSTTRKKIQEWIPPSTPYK
UniProt Q9Y314, sequence (Q9Y314 whole entry, looked up): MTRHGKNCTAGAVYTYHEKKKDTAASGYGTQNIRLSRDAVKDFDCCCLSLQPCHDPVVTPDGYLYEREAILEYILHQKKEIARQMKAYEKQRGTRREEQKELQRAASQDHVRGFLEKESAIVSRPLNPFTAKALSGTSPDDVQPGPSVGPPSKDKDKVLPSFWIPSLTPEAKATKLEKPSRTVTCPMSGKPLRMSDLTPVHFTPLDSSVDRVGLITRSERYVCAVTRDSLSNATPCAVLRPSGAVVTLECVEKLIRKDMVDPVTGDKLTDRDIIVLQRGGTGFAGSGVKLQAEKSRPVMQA
UniProt Q9HCE1, sequence (Q9HCE1 whole entry, looked up): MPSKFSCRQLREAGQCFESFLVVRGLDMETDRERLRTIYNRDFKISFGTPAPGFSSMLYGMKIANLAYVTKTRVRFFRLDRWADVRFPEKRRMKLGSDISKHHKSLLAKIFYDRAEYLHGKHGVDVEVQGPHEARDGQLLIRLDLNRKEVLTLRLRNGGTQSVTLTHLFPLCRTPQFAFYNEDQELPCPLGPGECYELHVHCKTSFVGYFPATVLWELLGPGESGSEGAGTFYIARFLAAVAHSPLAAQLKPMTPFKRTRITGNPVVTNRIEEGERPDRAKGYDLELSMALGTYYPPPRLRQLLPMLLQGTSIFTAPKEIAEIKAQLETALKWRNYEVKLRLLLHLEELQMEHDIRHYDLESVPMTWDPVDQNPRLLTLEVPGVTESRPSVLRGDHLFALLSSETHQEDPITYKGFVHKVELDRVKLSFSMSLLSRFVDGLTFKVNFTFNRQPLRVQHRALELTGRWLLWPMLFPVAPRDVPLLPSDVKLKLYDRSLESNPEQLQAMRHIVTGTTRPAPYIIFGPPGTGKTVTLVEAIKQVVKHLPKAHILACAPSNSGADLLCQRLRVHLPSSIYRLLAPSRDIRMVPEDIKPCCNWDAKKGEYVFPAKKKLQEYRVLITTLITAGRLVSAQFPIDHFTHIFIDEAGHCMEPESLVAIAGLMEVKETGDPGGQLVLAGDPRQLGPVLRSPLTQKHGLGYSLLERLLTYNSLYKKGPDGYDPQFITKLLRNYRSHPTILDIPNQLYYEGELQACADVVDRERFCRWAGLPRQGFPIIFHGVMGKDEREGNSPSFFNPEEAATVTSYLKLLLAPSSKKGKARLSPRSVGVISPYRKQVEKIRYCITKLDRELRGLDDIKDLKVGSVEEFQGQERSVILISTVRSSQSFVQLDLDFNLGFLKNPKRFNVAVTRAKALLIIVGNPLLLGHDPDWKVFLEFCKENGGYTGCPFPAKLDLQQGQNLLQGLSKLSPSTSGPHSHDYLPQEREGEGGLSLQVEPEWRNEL
UniProt Q9H8H0, sequence (Q9H8H0 whole entry, looked up): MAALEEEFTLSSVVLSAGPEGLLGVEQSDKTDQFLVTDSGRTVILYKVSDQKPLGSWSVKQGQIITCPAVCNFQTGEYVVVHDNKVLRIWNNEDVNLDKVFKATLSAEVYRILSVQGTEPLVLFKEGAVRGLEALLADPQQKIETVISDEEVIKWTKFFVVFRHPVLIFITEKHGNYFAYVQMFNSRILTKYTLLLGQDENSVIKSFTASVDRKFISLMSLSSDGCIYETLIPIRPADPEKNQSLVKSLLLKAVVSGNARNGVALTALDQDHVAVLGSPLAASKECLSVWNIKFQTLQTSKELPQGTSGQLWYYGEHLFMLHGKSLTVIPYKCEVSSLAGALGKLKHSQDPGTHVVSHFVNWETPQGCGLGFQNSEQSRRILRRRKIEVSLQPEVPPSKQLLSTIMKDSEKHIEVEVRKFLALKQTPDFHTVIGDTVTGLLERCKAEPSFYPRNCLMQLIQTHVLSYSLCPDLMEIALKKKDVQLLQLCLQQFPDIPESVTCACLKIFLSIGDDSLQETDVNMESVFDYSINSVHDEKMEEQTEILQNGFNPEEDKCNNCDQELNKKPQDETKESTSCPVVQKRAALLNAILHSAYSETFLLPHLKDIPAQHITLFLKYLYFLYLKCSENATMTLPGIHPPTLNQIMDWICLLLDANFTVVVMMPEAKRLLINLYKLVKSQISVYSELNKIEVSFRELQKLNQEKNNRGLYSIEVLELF
UniProt P15531, sequence (P15531 whole entry, looked up): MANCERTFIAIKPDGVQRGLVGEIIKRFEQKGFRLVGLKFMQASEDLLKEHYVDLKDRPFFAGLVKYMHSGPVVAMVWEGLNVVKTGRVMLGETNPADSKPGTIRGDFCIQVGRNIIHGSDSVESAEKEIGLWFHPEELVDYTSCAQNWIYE

Compound in this assay: Cn1cc(-c2ccc3nnc(C(F)(F)c4ccc5ncccc5c4)n3n2)cn1
Briefly: log2 fold change, soluble protein after heating vs DMSO (PISA); higher = thermal stabilisation; K562 cells, 10 uM, 30 min; active = over 0.2 and 3.5 SD of the protein, either way, in both replicates (recomputed). The method in brief: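 Soluble protein was defined as the supernatant after 21,000xg for 90 min. It came from K562 cells at 2×10^6 cells/mL given 10 μM compound for 30 min, heated in aliquots for 3 min across 48°C-58°C, pooled, and extracted in PBS with 0.5% NP-40 at 4°C, and was quantified by TMTpro 16plex LC-MS/MS with equalised channel sums. Thermal stability against control samples, from duplicates, is reported as log2 fold change.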
NFATC2 (UniProt Q13469): the log2 fold change was -0.075. The figure for MRPS18B (UniProt Q9Y676) is 0.081; for PACS1 (UniProt Q6VY07) it is -0.098. To NUP205 (UniProt Q92621) belongs -0.052; to NA, A0A0B4J2A0, -0.015. To OSBP (UniProt P22059) belongs -0.024; to MKNK1 (UniProt Q9BUB5), -0.183. On to NMNAT1 (UniProt Q9HAN9), for which the log2 fold change was -0.21.

Turning to MRPS25 (UniProt P82663), the log2 fold change is 0. To NME1 isoform 2 (UniProt P15531) belongs -0.013; to MRPL47 (UniProt Q9HD33), -0.085; to NDUFA12 (UniProt Q9UI09), 0.062.

As to MOV10 (UniProt Q9HCE1), the log2 fold change was -0.101. To MTHFD1, A0A384N5Y3 belongs -0.008; to MRPS5 (UniProt P82675), 0.087.

Turning to NFATC2IP (UniProt Q8NCF5), the log2 fold change was 0.049.

For NOL11 (UniProt Q9H8H0), the log2 fold change is 0.001. To NDUFA6 (UniProt P56556) belongs 0.081; to OSBPL8 (UniProt Q9BZF1), -0.093; to NOSIP (UniProt Q9Y314), -0.111. To NR2C2 isoform 2 (UniProt P49116) belongs -0.038; to NDUFB8 (UniProt O95169), 0.154. The figure for NQO1 (UniProt P15559) is 0.291 (active).
